Exocytosis inh: LAMP-1 surface exposure blockers, TALL-104 cells – cell-based, flow cytometry, MLPCN library, primary screen. TALL-104 LAMP-1 surface exposure; cells stimulated with thapsigargin and PMA. inhibition, % at 10 µM. 360,000 compounds, 0.66% hits. AID 651702, 2012;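 active = inhibition above about 55%, limit read from the data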
TLR4 MyD88 comp: inhibitors of TLR4-MyD88 association in cells, primary screen, cell-based, HeLa CL3-4, BLA complementation, FRET ratio; AID 861, 2007; inhibition, % at 8.4 µM; 200,000 compounds, 0.18% hits; HeLa CL3-4 TLR4/MyD88 BLA complementation; in the data active = inhibition above about 25%;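 note: 0% = vehicle and 100% = reference inhibitor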
ABHD5 PLIN5 PPI: ABHD5-PLIN5 interaction inhibitors, primary screen, cell lysate, split luciferase complementation, luminescence; Perilipin-5 (Homo sapiens) + 1-acylglycerol-3-phosphate O-acyltransferase ABHD5 (Homo …; Split G. princeps luciferase complementation, 4 h; inhibition, % at 4 µM; 360,000 compounds, 0.78% hits; AID 602281, 2012;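 active = inhibition above the mean inhibition across every tested compound plus 3 SD, cut at about 22% in these data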;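 note: 0% = DMSO only wells and the 100% control is not disclosed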
TLR9-MyD88 inh: inhibitors of TLR9-MyD88 association in cells, primary screen, cell-based, CHO, BLA complementation, fluorescence. Toll-like receptor 9 (Homo sapiens) + Myeloid differentiation primary response protein …. CCF4 FRET ratio. inhibition, % at 4.98 µM. 340,000 compounds, 0.21% hits. AID 504734, 2011;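 active = inhibition above the mean over all tested compounds plus 3 SD, cut at about 21% in these data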;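 note: 0% = DMSO only wells and 100% = clavulanate BLA inhibitor control wells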
PRMT1 FP inh: PRMT1 methyltransferase inhibitors, primary screen, biochemical, fluorescence polarization; Protein arginine N-methyltransferase 1 (Homo sapiens), Q99873; recombinant PRMT1, activity-based probe fluorescence polarization; 370,000 compounds, 1.3% hits; AID 652257, 2013; inhibition, % at 2.79 µM;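 active = inhibition above about 21% made by adding two undisclosed values, limit read from the data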
NOD2 RIPK2 PPI: NOD2-RIPK2 binding disruptors in cells, primary screen, fluorescence, CHO cells, BLA complementation; Receptor-interacting serine/threonine-protein kinase 2 (Homo sapiens), O43353; CCF4 ratio; inhibition, % at 4.98 µM; 360,000 compounds, 0.38% hits; AID 624267, 2012; in the data active = inhibition above about 21%;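 note: 0% = vehicle only and 100% = reference blocker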
ABHD5 PLIN5 conf: ABHD5-PLIN5 interaction inhibitors, confirmation, biochemical, luminescence; shares compounds with ABHD5 PLIN5 PPI; inhibition, % at 4 µM; 2,200 compounds, 67% hits; AID 651612, 2012; in the data active = inhibition above about 23%;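 note: 0% = DMSO vehicle wells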
HNF4 split-luc: HNF4 dimerization inhibitors, counter-screen for ABHD5-PLIN5 interaction inhibitor project, biochemical, split-luciferase complementation, luminescence; shares compounds with ABHD5 PLIN5 PPI; inhibition, % at 4 µM; 2,200 compounds, 77% hits; AID 651674, 2012;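 active = mean inhibition across replicate wells exceeding the computed hit threshold, cut at about 13% in these data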;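 note: light from luciferase halves that rejoin when HNF4 fusion proteins dimerize; 0% = DMSO only wells and the 100% control is not given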
Target sequence (P41235 whole entry, looked up, the tested form may be a part): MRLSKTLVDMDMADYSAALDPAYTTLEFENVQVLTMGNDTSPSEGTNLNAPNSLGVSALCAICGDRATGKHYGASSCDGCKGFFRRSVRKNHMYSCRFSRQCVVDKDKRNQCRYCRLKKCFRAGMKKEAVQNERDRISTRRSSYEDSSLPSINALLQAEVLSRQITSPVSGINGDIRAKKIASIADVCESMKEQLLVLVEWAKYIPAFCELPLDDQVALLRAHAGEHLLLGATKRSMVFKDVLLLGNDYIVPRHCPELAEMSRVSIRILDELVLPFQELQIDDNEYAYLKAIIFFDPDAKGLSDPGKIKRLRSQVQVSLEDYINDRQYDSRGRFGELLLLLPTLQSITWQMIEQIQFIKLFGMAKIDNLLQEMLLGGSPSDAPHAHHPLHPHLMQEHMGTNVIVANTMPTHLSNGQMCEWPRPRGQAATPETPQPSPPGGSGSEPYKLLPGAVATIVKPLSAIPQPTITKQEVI
Granule exo CP1: inhibitors of lytic granule exocytosis, confirmation, TALL-104 cells, flow cytometry, Cherry Pick01. shares compounds with Exocytosis inh. LAMP-1 externalization; stimulated with PMA plus thapsigargin. inhibition, % at 10 µM. 1,500 compounds, 11% hits; in the data active = inhibition above about 60%;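 note: 0% = stimulated vehicle wells and 100% = unstimulated wells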
PRMT1 confirm: PRMT1 methyltransferase inhibitors, confirmation, biochemical, fluorescence polarization, triplicate. shares compounds with PRMT1 FP inh. recombinant His-PRMT1, activity-based probe fluorescence polarization. inhibition, % at 2.79 µM. 3,300 compounds, 42% hits. AID 687036, 2013;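 active = mean inhibition across replicates above the hit cutoff derived for the earlier primary screen, cut at about 22% in these data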
* = called active by the depositor; . = no result shown; ! = not active in a repeat. A selection: hits, their analogues and other compounds. The true share with any hit is near 2.6%.

SMILES	Exocytosis inh	TLR4 MyD88 comp	ABHD5 PLIN5 PPI	TLR9-MyD88 inh	PRMT1 FP inh	NOD2 RIPK2 PPI	ABHD5 PLIN5 conf	HNF4 split-luc	PRMT1 confirm	others
COCCNC(=O)c1cc(-c2ccccc2)sc1N	12.9	.	27.9*	.	31.9*	-15.1	0.9	-0.7	-2.2
CCCCCCN1CCS(=O)(=O)N(Cc2ccc(OC)cc2)C(C(=O)OC)C1 (stereo not given)	.	.	.	.	2.5	.	.	.	.
Cc1ccc(-c2nc3cnccn3c2Nc2ccccc2)o1	-5.5	.	24.9*	6.6	66.8*	10.9	39.4*	84.0*	9.2
COc1ccc(S(=O)(=O)N(C(C)=O)c2ccc3oc(=O)sc3c2)cc1	-2.8	-8.5	28.7*	-9.4	93.9*	-3.9	-54.9	16.4*	64.1*
COC/C=C/C1=CC2=CC(=O)C(C)(OC(=O)C3CCCC3)C(=O)C2=CO1 (stereo not given)	34.5	.	35.8*	9.2	46.4*	-0.9	66.8*	38.8*	24.4*
COc1cc(CNCCc2c[nH]c3ccccc23)ccc1OCc1ccccc1F	-2.9	4.3	-6.3	-3.9	1.0	9.3	.	.	.
CCc1c(O)nc(SCC(=O)Nc2ccc(OC)cc2)n(C2CCCCC2)c1=O	-0.5	-5.7	-10.2	-0.8	11.5	-6.8	.	.	.
CC(=O)Nc1ccc(NS(=O)(=O)c2cc([N+](=O)[O-])ccc2C)cc1	0.0	-5.3	-5.3	3.0	-2.6	1.3	.	.	.
CC(C)(C)c1ccc(C(=O)CC(Sc2ccc(Cl)cc2)C(=O)O)cc1 (stereo not given)	51.5	3.7	85.5*	-6.9	72.9*	14.3	54.4*	97.5*	84.7*
O=C(O)c1ccccc1-c1c2cc(I)c(=O)c(I)c-2oc2c(I)c(O)c(I)cc12	3.9	.	30.0*!	-4.7	83.0*	12.6	20.0	11.1	74.8*
COc1ccc(N2CCN(CCCNC(=O)Cn3c(=O)c4cccn4c4c(C)ccnc43)CC2)cc1	.	.	.	.	-7.0	.	.	.	.
O=C(CC1Sc2ncnn2C1=O)Nc1ccccc1 (stereo not given)	6.4	-5.4	26.9*	3.6	76.5*	3.5	11.0	46.8*	74.2*
CCOc1ccc(C(=O)/C=C/c2cc(OC)c(OC)c(OC)c2)cc1	0.6	7.2	4.1	-5.4	0.8	-5.7	.	.	.
CCOC(=O)CNC(c1ccccc1)c1cc(Br)ccc1NC(=O)CCN1CCOCC1 (stereo not given)	46.6	6.2	24.2*	1.1	36.6*	-5.9	3.0	39.0*	-0.3
COC(=O)c1cc2c(-c3ccccc3)c(C)c3ccccn3c-2c1C(=O)OC	-2.0	-2.5	3.1	6.5	10.2	5.2	.	.	.
CCOc1cccc(C2C(C(=O)c3ccco3)=C(O)C(=O)N2c2nnc(C)s2)c1 (stereo not given)	6.9	.	-4.7	-1.0	15.8	5.6	.	.	.
COC(=O)C1=C(C)NC(C)=C(C(=O)OCC(C)C)C1c1ccccc1[N+](=O)[O-] (stereo not given)	68.1*	.	35.7*	5.4	25.2*	4.5	35.5*	94.7*	17.9
Nc1ccccc1SSc1ccccc1N	33.3	.	60.2*	6.7	82.6*	12.7	88.4*	104.2*	83.8*
O=C(COc1ccc([N+](=O)[O-])cc1)Nc1ccc(N2CCN(C(=O)c3ccco3)CC2)cc1	-5.1	.	-4.5	-4.7	1.5	2.0	.	.	.
Cc1ccc(/C=C/C(=O)Nc2cccc3ncccc23)o1	10.2	-9.4	42.5*	2.5	69.0*	4.8	29.5*	32.9*	28.2*
Cc1noc(C)c1COC(=O)c1cc(F)c(F)cc1Cl	2.0	2.1	1.5	-3.4	1.1	5.1	.	.	.
O=C1NC(=O)/C(=C\c2ccc(N3CCOCC3)o2)N1	-3.8	-5.6	68.0*	-4.8	30.3*	5.2	41.7*	93.9*	12.4
O=C(O)CN1C(=O)C=CC1=O	12.8	.	66.5*	6.3	63.6*	3.3	47.1*	104.0*	74.7*
Cc1ccc(SC(CC(=O)c2ccc(F)cc2)C(=O)O)cc1 (stereo not given)	17.8	.	84.4*	1.5	81.9*	4.0	24.3*	70.3*	79.0*
CCCCCCCCSC1=CC(=O)C(OC)=C(OC)C1=O	113.8*	.	64.9*	9.2	38.9*	-2.7	100.0*	104.1*	87.5*
SMILES	Exocytosis inh	TLR4 MyD88 comp	ABHD5 PLIN5 PPI	TLR9-MyD88 inh	PRMT1 FP inh	NOD2 RIPK2 PPI	ABHD5 PLIN5 conf	HNF4 split-luc	PRMT1 confirm	others
Cc1ccc(/C=C/C(=O)c2ccccc(=O)c2O)c(C)c1	-3.3	-12.2	20.8	9.1	16.9	-9.4	.	.	.
COc1cc(Cl)c(C)cc1NC(=O)COC(=O)c1ccc(CN2CCCC2=O)cc1	0.0	.	8.9	-15.6	2.4	1.2	.	.	.
CCOC(=O)C1=c2s/c(=C\c3ccncc3)c(=O)n2C(N)=C(C(=O)OC)C1c1ccncc1 (stereo not given)	0.4	-2.0	4.5	10.5	2.4	-3.2	.	.	.
Cc1ccc(NC(=O)c2cc(-c3ccc(C)o3)nc3ccccc23)cc1	84.0*	-4.0	35.3*	-5.0	49.0*	-9.3	38.0*	39.6*	25.1*	Granule exo CP1=-12.0
Cc1cccc(C)c1NC(=O)[C@H]1CC(=O)O[C@@H]1c1ccccc1	.	.	.	.	-0.4	.	.	.	.
CC(C)(C)NC(=O)C(c1ccc(C#N)cc1)n1c(=O)c(-c2ccco2)nc2ccccc21 (stereo not given)	4.6	.	75.4*	.	30.6*	6.0	77.4*	26.2*	35.8*

Assay outcomes from PubChem.
